According to PubChem BioAssay (Tox21):
A number with no mark means an inactive call. Inconclusive results are not listed. Where a call stands in place of a potency, no number is given. The source made the active and inactive calls. Unless noted, the call rests on the fitted dose curve; in most records, active means well fitted curve in the direction sought with a large enough effect in the repeat runs; inconclusive means weak or mixed curves; inactive means no such curve, though single readings can be large; an effect the other way counts as inactive or inconclusive.

Assays:
[1] = qHTS assay to identify small molecule agonists of H2AX - cell viability counter screen (AID 1224847; calls by dose curve; further: top concentration of the series differs between compounds; nearly all actives have a fitted effect of over 30% in size)
Method in brief: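 Wild-type CHO-K1 cells (10% FBS medium) were plated overnight at 37C, exposed to compounds at 15 concentrations for 3 hr at 37C (0.76% DMSO final), and viability was read as CellTiter-Glo luminescence after 30 min at room temperature.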

[2] = qHTS RealTime-Glo MT Cell Viability Assay in HepG2 cells - 24 hour (AID 1224867); further: nearly all actives have a fitted effect of over 50% in size
Method in brief: (§1)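 Tox21 10K library screened in qHTS format on HepG2 cells carrying RealTime-Glo reagents. Compounds were added after a 5 h preincubation, and the luminescent signal from continuous culture was measured repeatedly during 40 h treatment.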

[3] = qHTS RealTime-Glo MT Cell Viability Assay in HEK293 cells - 32 hour (AID 1224868); further: nearly all actives have a fitted effect of over 50% in size; further: potency means the concentration at half of the fitted maximal effect; on activity change, negative = cytotoxic: top concentration of the series differs between compounds
Method in brief: (§2)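 Luminescence generated by NanoLuc from substrate produced by living HEK293 cells served as the viability signal. Each value reflects the reading at its stated time point during continuous 40 h compound exposure at 37 C.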

[4] = A CellTox Green Cytotoxicity Assay to monitor cytotoxicity in HEK293 cells - 0 hour (AID 1224869); further: nearly all actives have a fitted effect of over 50% in size
Method in brief: (§3)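 Fluorescence from a DNA-binding dye excluded by viable cells was measured repeatedly in the same HEK293 wells (600 cells/well) during continuous compound exposure at 37 C. Each assay gives one read point: 0, 8, 16, 24, 32 or 40 h.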

[5] = qHTS RealTime-Glo MT Cell Viability Assay in HepG2 cells - 40 hour (AID 1224870); further: nearly all actives have a fitted effect of over 50% in size
Method in brief: (§4)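 Real-time viability: cells seeded at 600 per well together with NanoLuc and cell-permeant prosubstrate, compounds added after 5 h incubation. Luminescence tracked at 0, 8, 16, 24, 32 and 40 h of exposure.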

[6] = A CellTox Green Cytotoxicity Assay to monitor cytotoxicity in HEK293 cells - 40 hour (AID 1224871); further: nearly all actives have a fitted effect of over 45% in size
Method in brief: as §3

[7] = qHTS RealTime-Glo MT Cell Viability Assay in HEK293 cells - 16 hour (AID 1224872)
Method in brief: as §2

[8] = qHTS RealTime-Glo MT Cell Viability Assay in HEK293 cells - 40 hour (AID 1224874); settings: RealTime-Glo luminescence; max response: active compounds read low; further: nearly all actives have a fitted effect of over 50% in size; further: potency means the concentration at half of the fitted maximal effect
Method in brief: (§5)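 Luminescence, which tracks viable cell number through reduction of the prosubstrate to a NanoLuc substrate, was read over continuous 37 C culture. Cells (600/well) were premixed with reagent and rested 5 h before 23 nL of compound in DMSO was pinned.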

[9] = A CellTox Green Cytotoxicity Assay to monitor cytotoxicity in HEK293 cells - 24 hour (AID 1224875); further: nearly all actives have a fitted effect of over 45% in size
Method in brief: as §3

[10] = qHTS RealTime-Glo MT Cell Viability Assay in HepG2 cells - 32 hour (AID 1224877); further: nearly all actives have a fitted effect of over 55% in size
Method in brief: as §1

[11] = A CellTox Green Cytotoxicity Assay to monitor cytotoxicity in HepG2 cells - 40 hour (AID 1224879); further: nearly all actives have a fitted effect of over 40% in size; further: potency means the concentration at half of the fitted maximal effect
Method in brief: (§6)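 Real-time cytotoxicity: fluorescence of a cell-impermeant cyanine dye binding DNA of dead HepG2 cells, measured repeatedly (0–40 h) during compound exposure at 37 C. Cells seeded 600/well with reagent, dosed after 5 h.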

[12] = qHTS RealTime-Glo MT Cell Viability Assay in HEK293 cells - 0 hour (AID 1224880); further: top concentration of the series differs between compounds; nearly all actives have a fitted effect of over 45% in size
Method in brief: as §5

[13] = qHTS assay to identify small molecule antagonists of the estrogen related receptor (ERR) signaling pathway from Tox21 library (AID 1224848); further: nearly all actives have a fitted effect of over 50% in size; further: potency means the concentration at half of the fitted maximal effect
Method in brief: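 Luciferase luminescence (ONE-Glo, 30 min room temperature) was the read-out. Cells of the NTP-supplied ERR line, 2,000 per well, were given 6 h at 37 C before compound addition in DMSO and 18 h exposure at 37 C.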

[14] = qHTS assay to identify small molecule agonists of the estrogen related receptor (ERR) signaling pathway from Tox21 library (AID 1224849; calls by dose curve; further: nearly all actives have a fitted effect of over 15% in size); settings: ERR reporter cell line, ONE-Glo luciferase, 18 h; at 92.4 µM (top of the series) unless noted
Method in brief: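 Luminescent agonist read-out (One-Glo, 30-minute room-temperature incubation) following 18-hour compound treatment at 37 C of the ERR cell line, which had been plated 6 hours before dosing.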

[15] = qHTS RealTime-Glo MT Cell Viability Assay in HepG2 cells - 8 hour (AID 1224873); further: nearly all actives have a fitted effect of over 55% in size
Method in brief: as §4

[16] = A CellTox Green Cytotoxicity Assay to monitor cytotoxicity in HepG2 cells - 24 hour (AID 1224878); further: nearly all actives have a fitted effect of over 45% in size; further: potency means the concentration at half of the fitted maximal effect
Method in brief: as §6

[17] = A CellTox Green Cytotoxicity Assay to monitor cytotoxicity in HepG2 cells - 16 hour (AID 1224876); further: nearly all actives have a fitted effect of over 45% in size
Method in brief: as §6

[18] = A CellTox Green Cytotoxicity Assay to monitor cytotoxicity in HEK293 cells - 32 hour (AID 1224881); further: nearly all actives have a fitted effect of over 40% in size
Method in brief: as §3

[19] = qHTS assay to identify small molecule agonists of the hypoxia (HIF-1) signaling pathway (AID 1224846; active means well fitted activation curve with a large enough effect in the signal ratio in the repeat runs, not every such curve was filed as active; the % refers to the signal ratio)
Method in brief: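 Compounds added to ME-180 cells carrying hypoxia-response-element beta-lactamase reporter (0.5% dialyzed FBS, 5 h preplating), 17 h at 37C; agonist activity detected by CCF4-AM B/G FRET read-out.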

C[N+](C)(C)CCOC(=O)CCC(=O)OCC[N+](C)(C)C
Potency [1]: inactive
Potency [2]: inactive
Potency [3]: inactive
Potency [4]: inactive
Potency [5]: inactive
Potency [6]: inactive
Potency [7]: inactive
max response [8]: 3.39%
Potency [9]: inactive
Potency [10]: inactive
Potency [11]: inactive
Potency [12]: inactive

CN(C)CCCN1c2ccccc2Sc2ccccc21
Potency [1]: inactive
Potency [13]: inactive
activity change, positive = activation [14]: 7.95% [at 42.5 µM]
Potency [2]: inactive
Potency [3]: inactive
Potency [4]: inactive
Potency [5]: inactive
Potency [6]: inactive
Potency [7]: inactive
Potency [15]: inactive
max response [8]: -25.3%
Potency [9]: inactive
Potency [10]: inactive
Potency [16]: 26.8 µM (active)
Potency [11]: 23.9 µM (active)

O=C(O)c1ccc(-n2nc(-c3ccccc3O)nc2-c2ccccc2O)cc1
Potency [13]: 21.1 µM (active)
activity change, positive = activation [14]: -48.9% [at 42.5 µM]
Potency [4]: inactive
Potency [5]: inactive
Potency [6]: inactive
Potency [7]: inactive
Potency [15]: inactive
Potency [9]: inactive
Potency [17]: inactive
Potency [10]: inactive
Potency [11]: inactive
Potency [12]: inactive
Potency [18]: inactive

c1ccc(C(O[C@H]2CCCN(CCc3ccc4c(c3)OCO4)C2)c2ccccc2)cc1
Potency [2]: inactive
Potency [4]: inactive
Potency [5]: inactive
Potency [6]: inactive
Potency [15]: inactive
max response [8]: -24.8%
Potency [9]: inactive
Potency [10]: inactive
Potency [12]: inactive
Potency [18]: inactive

c1ccc(-c2ccccn2)nc1
Potency [1]: inactive
activity change, positive = activation [14]: -20.5%
Potency [2]: inactive
Potency [3]: inactive
Potency [4]: inactive
Potency [5]: inactive
Potency [6]: inactive
max response [8]: -0.479%
Potency [9]: inactive
Potency [17]: inactive
Potency [11]: inactive
Potency [12]: inactive
Potency [18]: inactive

C=C(C)C(=O)OCCO
Potency [1]: inactive
Potency [2]: inactive
Potency [3]: inactive
Potency [4]: inactive
Potency [5]: inactive
Potency [6]: inactive
Potency [7]: inactive
Potency [15]: inactive
max response [8]: 3.51%
Potency [9]: inactive
Potency [17]: inactive
Potency [10]: inactive
Potency [11]: inactive

COc1ccc(S(=O)(=O)N2C(=O)[C@@](c3ccccc3OC)(N3C[C@H](O)C[C@H]3C(=O)N(C)C)c3cc(Cl)ccc32)c(OC)c1
Potency [19]: inactive
Potency [3]: 49 µM (active)
Potency [4]: inactive
Potency [6]: inactive
Potency [8]: 49 µM (active)
Potency [9]: inactive
Potency [16]: inactive
Potency [11]: inactive
Potency [12]: inactive
Potency [18]: inactive

CCCCCCCCCCCCCCCCCCOS(=O)(=O)O
activity change, positive = activation [14]: -38.9%
Potency [2]: inactive
Potency [4]: inactive
Potency [5]: inactive
Potency [7]: inactive
Potency [15]: inactive
Potency [10]: inactive
Potency [12]: inactive

COc1cc(Cl)c(OC)cc1N
Potency [1]: inactive
Potency [2]: inactive
Potency [4]: inactive
Potency [5]: inactive
Potency [6]: inactive
Potency [7]: inactive
Potency [15]: inactive
Potency [9]: inactive
Potency [17]: inactive
Potency [10]: inactive
Potency [11]: inactive
Potency [12]: inactive
Potency [18]: inactive

COc1ccc2cccc(CCNC(C)=O)c2c1
Potency [1]: inactive
Potency [2]: inactive
Potency [3]: inactive
Potency [4]: inactive
Potency [5]: inactive
Potency [6]: inactive
Potency [7]: inactive
max response [8]: -8.88%
Potency [9]: inactive
Potency [12]: inactive
Potency [18]: inactive

CCN(CC)CCOC(=O)C(Cc1cccc2ccccc12)CC1CCCO1 (configuration not stated)
Potency [1]: inactive
Potency [2]: inactive
Potency [4]: inactive
Potency [5]: inactive
Potency [15]: inactive
Potency [9]: inactive
Potency [10]: inactive
Potency [16]: inactive
Potency [11]: inactive

C=CC(=O)OCCOc1ccccc1
Potency [1]: inactive
Potency [13]: inactive
activity change, positive = activation [14]: 46.4% (active)
Potency [2]: inactive
Potency [3]: inactive
Potency [4]: inactive
Potency [5]: inactive
Potency [6]: inactive
Potency [7]: inactive
max response [8]: 2.45%
Potency [9]: inactive
Potency [17]: inactive
Potency [10]: inactive
Potency [11]: inactive
Potency [12]: inactive
Potency [18]: inactive

Brc1c2ccccc2c(Br)c2ccccc12
activity change, negative = cytotoxicity [1]: 5.06% [at 14 µM]
activity, negative = inhibition [13]: 4.96% [at 8.39 µM]
activity change, positive = activation [14]: 2.61% [at 8.39 µM]
activity change, negative = cytotoxic [3]: 4.29% [at 6.97 µM]
cytotoxicity [4]: 0.676% [at 6.97 µM]
activity change, negative = cytotoxic [5]: 1.43% [at 6.97 µM]
cytotoxicity increase [6]: -0.912% [at 6.97 µM]
viability change, negative = cytotoxic [15]: 0.903% [at 6.97 µM]
max response [8]: 1.72%
activity change [9]: -0.621% [at 6.97 µM, active compounds read high]
cytotoxicity increase [17]: 2.77% [at 6.97 µM]
activity change, negative = cytotoxic [10]: 0.723% [at 6.97 µM]
cytotoxicity [16]: 2.45% [at 6.97 µM]
cytotoxicity increase [11]: -0.88% [at 6.97 µM]
activity change, negative = cytotoxicity [12]: 0.766% [at 6.97 µM]
cytotoxicity increase [18]: -2.57% [at 6.97 µM]

CN1CCN(C(c2ccccc2)c2ccccc2)CC1
Potency [1]: inactive
Potency [3]: inactive
Potency [4]: inactive
Potency [5]: inactive
Potency [6]: inactive
Potency [7]: inactive
Potency [15]: inactive
max response [8]: -1.32%
Potency [9]: inactive
Potency [17]: inactive
Potency [10]: inactive
Potency [16]: inactive
Potency [11]: inactive
Potency [12]: inactive
Potency [18]: inactive

O=S(c1cc(Cl)cc(Cl)c1O)c1cc(Cl)cc(Cl)c1O
Potency [13]: inactive
activity change, positive = activation [14]: -6.01% [at 42.5 µM]
Potency [2]: inactive
Potency [3]: inactive
Potency [4]: inactive
Potency [5]: inactive
Potency [6]: inactive
Potency [7]: inactive
Potency [15]: inactive
max response [8]: -7.88%
Potency [9]: inactive
Potency [17]: inactive
Potency [16]: inactive
Potency [11]: inactive
Potency [12]: inactive
Potency [18]: inactive

COC(C)OC
Potency [1]: inactive
Potency [13]: inactive
activity change, positive = activation [14]: -2.66%
Potency [2]: inactive
Potency [4]: inactive
Potency [5]: inactive
Potency [6]: inactive
Potency [7]: inactive
Potency [15]: inactive
max response [8]: 5.31%
Potency [9]: inactive
Potency [17]: inactive
Potency [10]: inactive
Potency [16]: inactive
Potency [11]: inactive
Potency [12]: inactive
Potency [18]: inactive
